{"source": "ChEMBL document CHEMBL4513135", "about": "“CO-ADD screening of IQOG CSIS (Spain) compounds”", "key": {"Staphylococcus aureus": {"system": "Staphylococcus aureus", "settings": "Concentration 32 ug.mL-1; ASSAY_TEST Inhibition of Bacterial Growth; detection method Absorption (OD600); MEDIA CAMHB; plate type 384well; NBS; CORNING #3640; time 18 hr"}, "Escherichia coli": {"system": "Escherichia coli", "settings": "Concentration 32 ug.mL-1; ASSAY_TEST Inhibition of Bacterial Growth; detection method Absorption (OD600); MEDIA CAMHB; plate type 384well; NBS; CORNING #3640; time 18 hr"}}, "note": "Potency and affinity values are given separately.", "data": [{"compound": "OCc1cc2ccccc2[nH]1", "values": [{"measurement": "Inhibition", "setting": "Staphylococcus aureus", "value": 39.41, "unit": "%"}, {"measurement": "Inhibition", "setting": "Escherichia coli", "value": -0.49, "unit": "%"}]}]}
